The values that follow come from the supplement of paper PMC11732987, “Enantioselective OTUD7B fragment discovery through chemoproteomics screening and high-throughput optimisation” (Communications Chemistry, 2025).

What all share (assay): log2 ratio of Biotin-Ahx-Ub-VS probe labelling (fragment/DMSO); higher = less target engagement (more negative = stronger competition), active = hit call of the paper (q ≤ 0.05, log2 ratio ≤ -1)
Holding throughout (conditions): compound concentration: 200 uM; treatment time: 3 h

Test [1] deals with T1, USP19 (UniProt O94966).
T1 sequence (whole entry): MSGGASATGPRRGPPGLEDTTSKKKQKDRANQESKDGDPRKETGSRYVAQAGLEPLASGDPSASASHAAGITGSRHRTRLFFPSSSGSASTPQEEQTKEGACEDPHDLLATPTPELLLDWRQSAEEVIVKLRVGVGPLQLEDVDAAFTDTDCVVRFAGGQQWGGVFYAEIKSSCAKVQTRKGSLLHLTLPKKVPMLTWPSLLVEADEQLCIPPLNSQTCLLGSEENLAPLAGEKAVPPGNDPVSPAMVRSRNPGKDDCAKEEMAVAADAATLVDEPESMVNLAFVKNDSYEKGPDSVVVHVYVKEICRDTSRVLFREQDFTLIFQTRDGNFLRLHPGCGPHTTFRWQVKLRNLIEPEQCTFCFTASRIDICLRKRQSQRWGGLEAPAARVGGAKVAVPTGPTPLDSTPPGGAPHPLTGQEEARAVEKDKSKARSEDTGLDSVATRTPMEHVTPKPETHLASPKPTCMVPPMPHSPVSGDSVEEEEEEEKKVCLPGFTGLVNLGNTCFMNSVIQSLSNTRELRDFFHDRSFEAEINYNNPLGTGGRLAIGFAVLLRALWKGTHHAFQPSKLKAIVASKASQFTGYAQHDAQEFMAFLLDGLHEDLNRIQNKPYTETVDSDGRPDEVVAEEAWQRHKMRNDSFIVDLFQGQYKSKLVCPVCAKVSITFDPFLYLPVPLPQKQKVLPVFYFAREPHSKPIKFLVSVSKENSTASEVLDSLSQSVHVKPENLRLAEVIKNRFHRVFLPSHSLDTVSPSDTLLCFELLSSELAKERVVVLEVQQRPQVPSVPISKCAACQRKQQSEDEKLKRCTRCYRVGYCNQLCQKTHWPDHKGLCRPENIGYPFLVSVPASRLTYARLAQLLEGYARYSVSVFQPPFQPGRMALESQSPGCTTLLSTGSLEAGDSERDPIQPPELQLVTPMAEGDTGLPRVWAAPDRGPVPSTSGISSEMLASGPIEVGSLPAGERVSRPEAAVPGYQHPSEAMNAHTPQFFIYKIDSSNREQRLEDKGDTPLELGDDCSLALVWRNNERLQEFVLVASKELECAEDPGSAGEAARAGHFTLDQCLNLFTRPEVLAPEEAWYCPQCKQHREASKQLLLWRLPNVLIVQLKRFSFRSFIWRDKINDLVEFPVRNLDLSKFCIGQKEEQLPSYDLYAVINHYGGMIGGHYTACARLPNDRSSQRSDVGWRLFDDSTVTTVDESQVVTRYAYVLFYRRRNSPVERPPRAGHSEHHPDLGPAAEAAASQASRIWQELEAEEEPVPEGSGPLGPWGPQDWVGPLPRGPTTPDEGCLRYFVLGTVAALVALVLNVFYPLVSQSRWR
Summed up: (§1)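 Labelled DUBs from HEK293T lysate were NeutrAvidin-enriched, digested with LysC and trypsin, and run by diaPASEF LC-MS/MS. Before that, each 495 µg sample in Tris/CHAPS/IGEPAL buffer with protease inhibitors was treated in triplicate with fragment at 200 µM or vehicle for 3 h, then with Biotin-Ahx-Ub-VS at 0.5 µM final for 1 h. Values are average log2 ratios of fragment over vehicle by unpaired t-test, based on global-median-normalised Spectronaut label-free quantities from proteins with ≥2 unique peptides.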

The target of test [2] is T2, USP22 (UniProt Q9UPT9).
T2 sequence (whole entry): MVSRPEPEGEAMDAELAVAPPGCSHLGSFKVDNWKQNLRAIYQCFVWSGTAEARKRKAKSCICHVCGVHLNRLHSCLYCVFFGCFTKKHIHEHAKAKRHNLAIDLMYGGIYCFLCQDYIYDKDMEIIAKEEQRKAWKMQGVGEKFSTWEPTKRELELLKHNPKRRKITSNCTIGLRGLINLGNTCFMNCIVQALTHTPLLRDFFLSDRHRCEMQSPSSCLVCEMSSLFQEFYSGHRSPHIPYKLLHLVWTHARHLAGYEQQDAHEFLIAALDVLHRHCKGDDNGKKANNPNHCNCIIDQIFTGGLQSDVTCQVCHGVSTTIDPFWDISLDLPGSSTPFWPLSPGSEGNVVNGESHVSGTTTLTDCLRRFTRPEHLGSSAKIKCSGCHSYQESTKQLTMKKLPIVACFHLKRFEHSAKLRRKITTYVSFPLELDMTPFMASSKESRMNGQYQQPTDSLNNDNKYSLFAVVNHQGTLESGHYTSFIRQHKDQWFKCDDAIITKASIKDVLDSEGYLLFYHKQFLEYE
Summed up: as §1

For test [3], the target named is USP24 (UniProt Q9UPU5). Summed up: as §1
Chain of USP24 (Q9UPU5 whole entry): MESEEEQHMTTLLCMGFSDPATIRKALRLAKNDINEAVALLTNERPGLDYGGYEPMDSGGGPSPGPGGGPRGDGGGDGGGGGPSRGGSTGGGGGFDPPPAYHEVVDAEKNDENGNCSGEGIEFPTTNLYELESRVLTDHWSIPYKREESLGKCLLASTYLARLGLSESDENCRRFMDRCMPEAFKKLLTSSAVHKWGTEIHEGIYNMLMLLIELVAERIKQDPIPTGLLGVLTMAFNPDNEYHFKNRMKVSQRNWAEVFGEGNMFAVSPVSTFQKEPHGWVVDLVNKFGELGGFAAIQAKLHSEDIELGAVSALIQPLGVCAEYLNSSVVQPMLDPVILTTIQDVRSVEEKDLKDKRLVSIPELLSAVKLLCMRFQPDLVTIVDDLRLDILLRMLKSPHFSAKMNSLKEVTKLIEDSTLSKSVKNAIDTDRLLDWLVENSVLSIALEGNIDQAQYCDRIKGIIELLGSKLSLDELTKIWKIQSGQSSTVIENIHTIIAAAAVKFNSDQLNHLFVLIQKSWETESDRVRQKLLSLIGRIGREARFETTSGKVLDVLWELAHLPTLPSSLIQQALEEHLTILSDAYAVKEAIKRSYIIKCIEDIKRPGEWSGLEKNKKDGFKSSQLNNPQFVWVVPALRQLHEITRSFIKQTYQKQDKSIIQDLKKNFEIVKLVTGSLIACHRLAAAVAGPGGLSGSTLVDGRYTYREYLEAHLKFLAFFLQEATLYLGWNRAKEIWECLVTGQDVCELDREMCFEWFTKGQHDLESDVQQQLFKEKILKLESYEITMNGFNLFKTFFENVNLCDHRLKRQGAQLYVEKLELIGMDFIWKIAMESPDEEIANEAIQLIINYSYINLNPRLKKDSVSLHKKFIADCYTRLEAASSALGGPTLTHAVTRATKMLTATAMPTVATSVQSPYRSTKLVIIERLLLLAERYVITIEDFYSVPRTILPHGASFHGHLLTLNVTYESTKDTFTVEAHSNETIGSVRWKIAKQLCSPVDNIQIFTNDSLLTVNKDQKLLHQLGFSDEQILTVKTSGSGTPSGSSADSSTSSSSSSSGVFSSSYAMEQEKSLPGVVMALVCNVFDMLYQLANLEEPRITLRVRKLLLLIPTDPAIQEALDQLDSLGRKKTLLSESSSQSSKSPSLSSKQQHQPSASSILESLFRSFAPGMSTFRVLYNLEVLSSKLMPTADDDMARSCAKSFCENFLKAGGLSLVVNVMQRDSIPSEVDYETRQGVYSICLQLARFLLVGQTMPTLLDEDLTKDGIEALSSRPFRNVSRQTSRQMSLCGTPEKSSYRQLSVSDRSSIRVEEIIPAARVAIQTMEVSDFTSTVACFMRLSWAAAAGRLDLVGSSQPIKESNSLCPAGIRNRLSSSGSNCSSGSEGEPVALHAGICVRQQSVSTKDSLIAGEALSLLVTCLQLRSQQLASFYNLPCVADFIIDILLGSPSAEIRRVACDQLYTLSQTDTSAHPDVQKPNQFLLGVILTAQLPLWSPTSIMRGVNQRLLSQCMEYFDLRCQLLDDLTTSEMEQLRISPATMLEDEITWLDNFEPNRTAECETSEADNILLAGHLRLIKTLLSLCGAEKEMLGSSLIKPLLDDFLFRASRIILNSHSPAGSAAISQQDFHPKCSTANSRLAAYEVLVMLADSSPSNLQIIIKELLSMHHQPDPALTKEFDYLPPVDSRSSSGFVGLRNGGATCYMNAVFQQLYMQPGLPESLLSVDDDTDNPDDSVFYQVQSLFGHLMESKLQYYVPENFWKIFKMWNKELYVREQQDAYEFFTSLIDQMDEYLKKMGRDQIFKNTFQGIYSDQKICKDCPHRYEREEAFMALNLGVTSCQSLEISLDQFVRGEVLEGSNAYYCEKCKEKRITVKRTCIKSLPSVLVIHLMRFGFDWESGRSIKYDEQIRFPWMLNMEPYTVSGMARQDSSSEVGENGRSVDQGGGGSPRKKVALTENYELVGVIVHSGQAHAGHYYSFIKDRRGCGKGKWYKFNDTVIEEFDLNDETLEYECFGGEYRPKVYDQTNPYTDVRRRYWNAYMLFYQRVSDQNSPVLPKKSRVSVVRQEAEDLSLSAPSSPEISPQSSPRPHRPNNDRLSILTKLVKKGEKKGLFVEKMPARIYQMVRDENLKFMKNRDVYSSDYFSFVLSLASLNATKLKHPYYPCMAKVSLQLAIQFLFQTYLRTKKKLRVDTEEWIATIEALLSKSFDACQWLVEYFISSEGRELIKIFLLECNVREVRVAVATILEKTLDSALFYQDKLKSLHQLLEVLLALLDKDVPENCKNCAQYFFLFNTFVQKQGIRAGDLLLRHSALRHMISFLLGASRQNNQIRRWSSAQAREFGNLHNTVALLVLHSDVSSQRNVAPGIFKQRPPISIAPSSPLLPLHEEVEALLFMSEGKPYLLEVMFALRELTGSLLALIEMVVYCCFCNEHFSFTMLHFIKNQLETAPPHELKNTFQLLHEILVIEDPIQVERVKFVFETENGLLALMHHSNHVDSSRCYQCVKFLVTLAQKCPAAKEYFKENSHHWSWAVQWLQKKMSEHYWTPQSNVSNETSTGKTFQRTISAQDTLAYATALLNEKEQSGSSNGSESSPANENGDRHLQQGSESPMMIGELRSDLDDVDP
Test [4] addresses T3, USP25 (UniProt Q9UHP3).
T3 sequence (whole entry): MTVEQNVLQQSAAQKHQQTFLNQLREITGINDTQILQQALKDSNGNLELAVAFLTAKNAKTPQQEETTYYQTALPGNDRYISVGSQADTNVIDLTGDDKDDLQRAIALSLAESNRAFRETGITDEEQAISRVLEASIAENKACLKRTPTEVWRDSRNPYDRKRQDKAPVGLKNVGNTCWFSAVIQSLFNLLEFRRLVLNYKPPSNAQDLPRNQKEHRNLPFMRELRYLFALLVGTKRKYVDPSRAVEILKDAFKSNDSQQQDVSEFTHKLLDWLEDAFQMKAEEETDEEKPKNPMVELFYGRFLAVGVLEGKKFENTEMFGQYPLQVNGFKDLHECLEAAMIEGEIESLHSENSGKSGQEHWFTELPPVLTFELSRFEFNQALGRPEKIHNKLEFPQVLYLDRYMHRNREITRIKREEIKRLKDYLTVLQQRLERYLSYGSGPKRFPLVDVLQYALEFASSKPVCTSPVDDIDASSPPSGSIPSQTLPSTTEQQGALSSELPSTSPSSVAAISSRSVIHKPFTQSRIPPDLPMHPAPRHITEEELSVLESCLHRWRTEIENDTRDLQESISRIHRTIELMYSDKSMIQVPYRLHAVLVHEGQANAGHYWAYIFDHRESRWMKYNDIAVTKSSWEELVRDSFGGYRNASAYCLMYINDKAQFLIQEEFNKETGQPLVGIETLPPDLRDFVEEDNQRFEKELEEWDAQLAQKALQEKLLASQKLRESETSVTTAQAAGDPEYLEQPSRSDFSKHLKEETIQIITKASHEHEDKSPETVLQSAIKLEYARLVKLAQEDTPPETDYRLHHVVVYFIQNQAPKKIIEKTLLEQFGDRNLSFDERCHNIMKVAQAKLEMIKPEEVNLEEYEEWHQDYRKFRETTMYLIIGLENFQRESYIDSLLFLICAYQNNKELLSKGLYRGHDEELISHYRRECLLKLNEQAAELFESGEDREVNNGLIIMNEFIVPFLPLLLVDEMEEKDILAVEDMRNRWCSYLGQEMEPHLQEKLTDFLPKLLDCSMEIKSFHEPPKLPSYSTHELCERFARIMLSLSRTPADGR
Summed up:
as §1

The target of test [5] is T4, USP28 (UniProt Q96RU2).
T4 sequence (whole entry): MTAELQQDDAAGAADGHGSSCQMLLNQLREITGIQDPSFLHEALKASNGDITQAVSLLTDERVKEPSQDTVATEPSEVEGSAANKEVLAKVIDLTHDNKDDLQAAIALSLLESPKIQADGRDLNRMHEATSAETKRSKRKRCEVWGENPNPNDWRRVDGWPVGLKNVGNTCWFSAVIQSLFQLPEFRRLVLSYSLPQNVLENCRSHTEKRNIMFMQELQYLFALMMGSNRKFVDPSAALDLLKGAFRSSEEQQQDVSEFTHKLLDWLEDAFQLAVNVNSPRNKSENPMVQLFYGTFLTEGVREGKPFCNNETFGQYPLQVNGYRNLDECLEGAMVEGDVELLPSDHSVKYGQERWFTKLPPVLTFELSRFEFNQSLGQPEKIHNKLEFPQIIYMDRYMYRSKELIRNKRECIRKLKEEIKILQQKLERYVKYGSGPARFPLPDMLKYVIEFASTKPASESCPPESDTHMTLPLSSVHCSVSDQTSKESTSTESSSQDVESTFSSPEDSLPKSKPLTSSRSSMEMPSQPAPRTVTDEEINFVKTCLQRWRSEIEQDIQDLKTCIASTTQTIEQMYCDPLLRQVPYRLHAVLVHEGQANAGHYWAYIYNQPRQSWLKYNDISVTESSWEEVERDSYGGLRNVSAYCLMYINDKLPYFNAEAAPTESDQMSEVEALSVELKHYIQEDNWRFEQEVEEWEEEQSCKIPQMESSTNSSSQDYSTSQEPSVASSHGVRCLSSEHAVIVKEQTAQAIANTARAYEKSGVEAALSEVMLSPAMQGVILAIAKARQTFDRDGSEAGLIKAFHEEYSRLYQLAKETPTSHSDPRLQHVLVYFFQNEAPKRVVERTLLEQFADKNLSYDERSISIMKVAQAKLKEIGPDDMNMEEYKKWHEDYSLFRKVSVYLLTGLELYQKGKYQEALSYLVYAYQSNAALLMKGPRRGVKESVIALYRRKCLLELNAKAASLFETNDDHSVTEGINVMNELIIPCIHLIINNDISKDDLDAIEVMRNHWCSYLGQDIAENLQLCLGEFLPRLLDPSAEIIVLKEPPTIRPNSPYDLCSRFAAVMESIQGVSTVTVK
Summed up: as §1

Values without a mark were called inactive.

As to `N#Cc1ccccc1N1CCN(C(=O)CCl)CC1`, the “log2 ratio of Biotin-Ahx-Ub-VS probe labelling” value in test [1] was -0.813; in test [2] it was 0.0569; in test [3] it was -1.15 (active); in test [4], -0.657; in test [5] it was -1.05.
